The record followed here is PubChem BioAssay (NCI).

Among the test systems are SK-MEL-2 melanoma; EKVX NSCLC; SN12C renal; UO-31 renal; TK-10 renal; ACHN renal; CAKI-1 renal; A498 renal; MOLT-4 leukemia; CCRF-CEM leukemia.
Experiment in all cases: NCI-60 one-dose screen, 48 h (100 = growth as untreated, 0 = no growth, -100 = all killed)
Common to all, as to conditions: 10 µM unless noted

Compounds without any hit were thinned out: in the full panel of roughly 83,000, 20% have a hit.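 A percent growth of 40 corresponds to 60% growth inhibition; 0 means no net growth; -100 means all cells died. Active threshold: below 10.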 A number with no mark means an inactive call. Activity calls are given as the source filed them.

On to `COc1cc2oc(-c3cccc(NC(=O)[C@H](Cc4ccccc4)NC(=O)OC(C)(C)C)c3)cc(=O)c2c(OC)c1OC`, for which the growth with SK-MEL-2 melanoma is 20.9%; in the test with EKVX NSCLC, 55.9%; with SN12C renal it was 32%; in the test on UO-31 renal, 18.2%; in the test on TK-10 renal it was 45.2%; in the test with ACHN renal, 18.1%. Besides, the growth is 31.7% in the test on CAKI-1 renal, 77.9% in the test on A498 renal and 9.42% (active) with MOLT-4 leukemia.

Regarding `O=C(/C=C/c1ccc(-c2ccccc2)cc1)c1nc2ccccc2n1Cc1ccc(F)cc1`, the growth in the test with SK-MEL-2 melanoma is 56.6%; in the test with EKVX NSCLC, 34.4%; in the test on SN12C renal, 53.9%; in the test with UO-31 renal, 47.6%; in the test on TK-10 renal, 55.8%; with ACHN renal, 41.3%. The figures for the growth with CAKI-1 renal, with A498 renal and with MOLT-4 leukemia were 49.5%, 110% and -12.8% (active), respectively.

Take `Cc1c(C(=O)NNC(=O)Nc2ccc(Cl)cc2)nnn1-c1ccc(Br)cc1`: the growth is 109% in the test with SK-MEL-2 melanoma; 88% in the test with EKVX NSCLC; 103% in the test on SN12C renal; 96.1% with TK-10 renal; 99.7% in the test on ACHN renal; 83.9% in the test on CAKI-1 renal. In addition, the growth in the test with A498 renal is 99.8%; with CCRF-CEM leukemia it was 89%; in the test on MOLT-4 leukemia, 83.5%.

On to `CN1CCc2c(sc3ncnc(N/N=C/c4ccc(Cl)cc4Cl)c23)C1`, for which the growth was 9% (active) in the test on SK-MEL-2 melanoma; 33.1% with EKVX NSCLC; -32.8% (active) in the test with SN12C renal; -84% (active) in the test with TK-10 renal; -66.6% (active) in the test with ACHN renal; -61.6% (active) in the test on CAKI-1 renal. The growth in the test with A498 renal is 28.5%; in the test with CCRF-CEM leukemia it was -8.48% (active); with MOLT-4 leukemia, 1.96% (active).

Take `COc1ccc(C2CC(c3ccc(S(=O)(=O)NCCNc4nc(Nc5ccc(F)cc5)nc(N(C)C)n4)cc3)=Nc3c(N)nc(N)nc3N2)cc1` (stereo not drawn): the growth in the test on SK-MEL-2 melanoma was 107%; in the test with EKVX NSCLC it was 87.9%; with SN12C renal, 81.1%; in the test on TK-10 renal it was 107%; with ACHN renal it was 92.7%; in the test with CAKI-1 renal it was 88.1%. Also, the growth in the test on A498 renal was 93.6%; in the test on CCRF-CEM leukemia, 36.2%; in the test on MOLT-4 leukemia it was 20.6%.

Take `COc1cc2c3c(n(CCCN4CCC[C@@H]4CO)c(=O)c2cc1OC)-c1cc2c(cc1C3=O)OCO2`: the growth was 120% in the test with SK-MEL-2 melanoma; -70.6% (active) in the test with EKVX NSCLC; -91.7% (active) in the test with SN12C renal; 91.4% in the test with TK-10 renal; -100% (active) in the test with ACHN renal; 93.8% in the test with A498 renal. Also, the growth with CCRF-CEM leukemia is 6.04% (active); in the test with MOLT-4 leukemia, 5.36% (active).

For `COc1ccc(-c2nnc3ccc(N/N=C/c4ccc(O)cc4)nn23)cc1`, the growth in the test on SK-MEL-2 melanoma was 73.2%; in the test on EKVX NSCLC, 37.8%; in the test with UO-31 renal it was 30.3%; in the test on TK-10 renal, 38.9%; in the test with ACHN renal it was 43.5%; with CAKI-1 renal, 21.5%. The values for the growth with A498 renal and in the test on CCRF-CEM leukemia were 91.9% and 14.1%, respectively.

As for `COc1ccc(NC(=O)[C@@H](N)Cc2ccccc2)cc1C(=O)Nc1cccc(C2CC(=O)c3c(cc(OC)c(OC)c3OC)O2)c1` (stereo partly drawn), the growth is 77.9% in the test with SK-MEL-2 melanoma; 72.9% in the test on EKVX NSCLC; 56.4% in the test with SN12C renal; 94.8% in the test on TK-10 renal; 54.2% with ACHN renal; 96.3% in the test on A498 renal. The growth is 15% in the test with CCRF-CEM leukemia and 19.5% in the test on MOLT-4 leukemia.

Turning to `COc1ccc(C(=O)/C=C/c2ccc3ccccc3c2)cc1S(N)(=O)=O`, the growth in the test with SK-MEL-2 melanoma was 53.4%; in the test with EKVX NSCLC it was -73.4% (active); in the test on SN12C renal, -43.7% (active); in the test with TK-10 renal, -82.3% (active); with ACHN renal it was -92.2% (active); with CAKI-1 renal it was 2.11% (active). Also, the values for the growth with A498 renal and in the test on CCRF-CEM leukemia were 97.2% and 5.96% (active), respectively.

`Cn1cc(-c2cc3nc(-c4cn(C)c5ncc(Br)cc45)cc(N)n3n2)c2ccccc21`: the growth in the test on SK-MEL-2 melanoma was -73.6% (active); in the test on EKVX NSCLC, -44.2% (active); with UO-31 renal it was -36.3% (active); in the test on TK-10 renal it was -32.8% (active); with ACHN renal, -45.9% (active); in the test on CAKI-1 renal, 1.08% (active). The results for the growth in the test with A498 renal, in the test with CCRF-CEM leukemia and in the test with MOLT-4 leukemia were -24.3% (active), -23.9% (active) and -42% (active), respectively.

As for `C#CCOc1ccc(/C=N/Nc2nc(-c3cc4cc(OC)ccc4oc3=O)cs2)cc1OC`, the growth in the test on SK-MEL-2 melanoma was 55.2%; in the test with EKVX NSCLC it was 43.5%; in the test on SN12C renal, 42.3%; with TK-10 renal, 89.5%; in the test with ACHN renal, 40.2%; in the test with CAKI-1 renal it was 39.2%. In addition, the growth in the test with A498 renal was 78.7%; in the test on CCRF-CEM leukemia it was 66.3%; in the test with MOLT-4 leukemia, 63.9%.

Take `COc1cc(C2CC(c3ccc(S(=O)(=O)NCCNc4nc(Nc5ccc(F)cc5)nc(N(C)C)n4)cc3)=Nc3c(N)nc(N)nc3N2)cc(OC)c1OC` (stereo not drawn): the growth in the test with SK-MEL-2 melanoma was 90.8%; with EKVX NSCLC it was 87.3%; with SN12C renal, 83.9%; in the test on TK-10 renal it was 95.4%; in the test with ACHN renal it was 96.8%; in the test with CAKI-1 renal, 90.4%. For the same molecule, the values for the growth in the test on A498 renal, in the test with CCRF-CEM leukemia and with MOLT-4 leukemia were 86.8%, 33.8% and 34.4%, respectively.

Take `Cn1cc(-c2nc(N)nnc2-c2c[nH]c3ccc(F)cc23)c2cc(Br)cnc21`: the growth with SK-MEL-2 melanoma is -27.7% (active); in the test with EKVX NSCLC it was 26.2%; in the test on SN12C renal, 10.4%; in the test with TK-10 renal, 26.2%; in the test on ACHN renal, 12.2%; with CAKI-1 renal it was -10.9% (active). For the same molecule, the results for the growth in the test on A498 renal, in the test on CCRF-CEM leukemia and in the test with MOLT-4 leukemia were -31.2% (active), 5.12% (active) and -0.149% (active), respectively.

In the case of `COc1ccc2[nH]c(O)c(N=NC(=O)Cn3c(-c4ccccc4)nc4cc(C)ccc43)c2c1`, the growth in the test on SK-MEL-2 melanoma was 88.4%; with EKVX NSCLC it was 66.3%; in the test with UO-31 renal, 49.7%; in the test on TK-10 renal, 97.7%; in the test on ACHN renal, 41.1%; with CAKI-1 renal, 61.9%. The growth was 119% in the test with A498 renal, 8.31% (active) in the test with CCRF-CEM leukemia and 18.5% in the test with MOLT-4 leukemia.

For the molecule `C=CC(=O)Nc1ccc(C)c(Oc2ccc(Cl)cc2)c1`, the growth in the test with SK-MEL-2 melanoma is 41.8%; with EKVX NSCLC, 62.6%; in the test on UO-31 renal, 24.4%; in the test on TK-10 renal, 74%; in the test with ACHN renal it was 65.4%; with CAKI-1 renal, 61.7%. Also, the growth in the test with A498 renal is 58.5%; with CCRF-CEM leukemia it was 57.9%; in the test on MOLT-4 leukemia, 45.3%.

`COc1ccc(-c2nc3cc(C)ccc3n2CC(=O)N=Nc2c(O)[nH]c3ccc(Br)cc23)cc1`: the growth is 61.6% in the test with SK-MEL-2 melanoma; -36.5% (active) in the test on EKVX NSCLC; -57.8% (active) in the test with SN12C renal; 25.6% with TK-10 renal; 15.5% in the test with ACHN renal; 54.6% with CAKI-1 renal. In addition, the growth in the test with A498 renal was 136%; in the test on CCRF-CEM leukemia, 58.8%; in the test with MOLT-4 leukemia, 23.3%.

Consider `CN(C)c1ccnc(CNCCSC2(c3ccc(C(F)(F)F)cc3)c3ccccc3C=Cc3ccccc32)c1`, for which the growth in the test with SK-MEL-2 melanoma was -41.1% (active); in the test on EKVX NSCLC, -23.9% (active); with UO-31 renal, 17.6%; in the test on TK-10 renal, 12.4%; in the test with ACHN renal it was 13.2%; with CAKI-1 renal, 6.81% (active). Moreover, the growth is 21.6% with A498 renal, 0.384% (active) in the test with CCRF-CEM leukemia and 16.1% with MOLT-4 leukemia.

For the molecule `N#Cc1c(-c2cccc(Cl)c2Cl)cc(-c2c[nH]c3ccccc23)[nH]c1=O`, the growth in the test on SK-MEL-2 melanoma is 87.7%; in the test with EKVX NSCLC, 53%; in the test on UO-31 renal it was 43.1%; in the test with TK-10 renal, 108%; in the test with ACHN renal it was 59%; with CAKI-1 renal it was 53%. Besides, the growth is 128% with A498 renal, 33.1% in the test on CCRF-CEM leukemia and 41% in the test on MOLT-4 leukemia.

Turning to `CCOC(=O)/C=C/c1cccc2c1C(=O)NC(C)(c1cc3cc(Cl)ccc3oc1=O)N2` (stereo not drawn), the growth in the test on SK-MEL-2 melanoma is 7.1% (active); in the test with EKVX NSCLC, 31.8%; with SN12C renal, 31.5%; in the test on TK-10 renal, 46.2%; in the test with ACHN renal it was 10%; in the test on CAKI-1 renal it was 10.5%. Besides, the growth was 30.3% in the test on A498 renal, 37.4% with CCRF-CEM leukemia and 4.75% (active) with MOLT-4 leukemia.

Regarding `COc1ccc(-c2ccc(SCC(=O)NCCc3ccc(S(N)(=O)=O)cc3)nn2)cc1`, the growth in the test on SK-MEL-2 melanoma was 79.8%; in the test on EKVX NSCLC it was 93.9%; in the test with SN12C renal, 87.3%; with TK-10 renal, 87.9%; in the test with ACHN renal, 89.3%; with CAKI-1 renal, 90.6%. The growth with A498 renal is 123%; in the test on CCRF-CEM leukemia, 66%; in the test with MOLT-4 leukemia, 68.2%.

Regarding `COc1ccc2oc(=O)c(C3(C)NC(=O)c4c(/C=C/C(=O)OC(C)(C)C)cccc4N3)cc2c1` (stereo not drawn), the growth in the test on SK-MEL-2 melanoma was 7.6% (active); in the test on EKVX NSCLC it was 37.1%; with SN12C renal, 40.6%; in the test with TK-10 renal, 56.7%; in the test on ACHN renal, 28.6%; in the test with CAKI-1 renal, 39.9%. In addition, the results for the growth with A498 renal and with MOLT-4 leukemia were 57.8% and 18.1%, respectively.

Consider `Cc1ccc(C(=O)C(c2c[nH]c3ccccc23)c2c[nH]c3ccccc23)cc1`, for which the growth with SK-MEL-2 melanoma was 72.4%; with EKVX NSCLC, 56.5%; in the test on SN12C renal it was -12.8% (active); in the test with TK-10 renal, 111%; with ACHN renal it was 17.9%; with CAKI-1 renal, 18.7%. In addition, the growth in the test on A498 renal is 108%; in the test with CCRF-CEM leukemia, 5.91% (active); in the test with MOLT-4 leukemia, 5.7% (active).
